Assay results: PubChem BioAssay (NCATS)
Results filed as inconclusive are left out. Active and inactive are the calls of the source. The call rests on the fitted dose curve.

Experiments:
[1] = Primary qHTS for inhibitors of SARS-S pseudo-typed particle cell entry (AID 1479145); further: nearly all actives have a fitted effect of over 45% in size; on activity change, negative = inhibition: series mostly up to about 57 µM
[2] = Primary qHTS for Huh7 cytotoxicity: counterscreen for inhibitors of MERS-S pseudotyped particle cell entry (AID 1479147)
[3] = Primary qHTS for inhibitors of MERS-S pseudo-typed particle cell entry (AID 1479149); further: nearly all actives have a fitted effect of over 60% in size; on activity change, negative = inhibition: series mostly up to about 57 µM
[4] = Primary qHTS for Vero E6 cytotoxicity: counterscreen for inhibitors of SARS-S pseudo-typed particle cell entry (AID 1479150)
On the % scale 0 is the no-effect control and ±100 the full control effect.

C[N+](C)(C)CCOC(N)=O
inactive: Potency [1] | Potency [2] | Potency [3] | Potency [4]

O=C1c2c(O)cccc2Cc2cccc(O)c21
inactive: Potency [1] | Potency [2] | Potency [3] | Potency [4]

COc1ccc(C2C(=O)c3ccccc3C2=O)cc1
inactive: Potency [1] | Potency [2] | Potency [3] | Potency [4]

Cc1cc(NS(=O)(=O)c2ccc(N)cc2)nc(C)n1
inactive: Potency [1] | Potency [2] | Potency [3] | Potency [4]

CN1C(C(=O)Nc2ccccn2)=C(O)c2ccccc2S1(=O)=O
inactive: Potency [1] | Potency [2] | Potency [3] | Potency [4]

CCc1cccc(CC)c1NC(=O)CN(CC(=O)O)CC(=O)O
inactive: Potency [1] | Potency [2] | Potency [3] | Potency [4]

CC(C)NCC(O)c1ccc(NS(C)(=O)=O)cc1 (stereo unspecified)
inactive: Potency [1] | Potency [2] | Potency [3] | Potency [4]

O=C(O)CCCCC(=O)O
inactive: Potency [1] | Potency [2] | Potency [3] | Potency [4]

O=P(O)(O)C(Sc1ccc(Cl)cc1)P(=O)(O)O
inactive: activity change, negative = inhibition [1] -6.9% [at 0.573 µM] | outcome [2] inactive [at 0.573 µM] | outcome [3] inactive [at 0.573 µM] | outcome [4] inactive [at 0.573 µM]

OCCc1ccccc1
inactive: Potency [1] | Potency [2] | Potency [3] | Potency [4]

O=C(N[C@H](CO)[C@H](O)c1ccc([N+](=O)[O-])cc1)C(Cl)Cl
inactive: Potency [1] | Potency [2] | Potency [3] | Potency [4]

CN/C(=C\[N+](=O)[O-])NCCSCc1csc(CN(C)C)n1
inactive: Potency [1] | Potency [2] | Potency [3] | Potency [4]

CCO/C([O-])=N/c1c[n+](N2CCOCC2)no1
inactive: Potency [1] | Potency [2] | Potency [3] | Potency [4]

COC(=O)c1cc(Cl)ccc1NS(=O)(=O)C(F)(F)F
inactive: Potency [1] | Potency [2] | Potency [3] | Potency [4]

O=C(c1ccccc1)c1ccccc1
inactive: Potency [1] | Potency [2] | Potency [3] | Potency [4]

CC(=O)NS(=O)(=O)c1ccc(N)cc1
inactive: Potency [1] | Potency [2] | Potency [3] | Potency [4]

NC(=O)NC1NC(=O)NC1=O (stereo unspecified)
inactive: Potency [1] | Potency [2] | Potency [3] | Potency [4]

CCn1cc(C(=O)O)c(=O)c2cnc(N3CCCC3)nc21
inactive: activity change, negative = inhibition [1] -4.52% [at 11.4 µM] | outcome [2] inactive [at 11.4 µM] | outcome [3] inactive [at 11.4 µM] | outcome [4] inactive [at 11.4 µM]

CCOC(=O)[C@H](CCc1ccccc1)N[C@H]1CCCN2CCC[C@@H](C(=O)O)N2C1=O
inactive: Potency [1] | Potency [2] | Potency [3] | Potency [4]

CCOC(=O)Oc1ccc(CCNC(=O)[C@H](CCSC)NC(C)=O)cc1OC(=O)OCC
inactive: Potency [1] | Potency [2] | Potency [3] | Potency [4]

CN(CC1(C)CCCO1)S(=O)(=O)c1ccc(Cl)c(S(N)(=O)=O)c1 (stereo unspecified)
inactive: Potency [1] | Potency [2] | Potency [3] | Potency [4]

c1ccc2sc(SSc3nc4ccccc4s3)nc2c1
inactive: Potency [1] | Potency [2] | Potency [3] | Potency [4]

CC(=O)CC(c1ccc([N+](=O)[O-])cc1)c1c(O)c2ccccc2oc1=O (stereo unspecified)
inactive: Potency [1] | Potency [2] | Potency [3] | Potency [4]

CCCCOC(=O)c1ccc(O)cc1
inactive: Potency [1] | Potency [2] | Potency [3] | Potency [4]

NC(=O)NC(=O)Cc1ccccc1
inactive: Potency [1] | Potency [2] | Potency [3] | Potency [4]

NCCNCCNCCNCCN
inactive: outcome [1] inactive [at 11.4 µM] | outcome [2] inactive [at 11.4 µM] | outcome [3] inactive [at 11.4 µM] | activity change, negative = cytotoxicity [4] 1.23% [at 11.4 µM]

CC(C)Cc1ccc(C(C)C(=O)O)cc1 (stereo unspecified)
inactive: Potency [1] | Potency [2] | Potency [3] | Potency [4]

O=C(c1ccccc1)C(O)c1ccccc1 (stereo unspecified)
inactive: Potency [1] | Potency [2] | Potency [3] | Potency [4]

COc1ccnc(CS(=O)c2nc3ccc(OC(F)F)cc3[nH]2)c1OC (stereo unspecified)
inactive: Potency [1] | Potency [2] | Potency [3] | Potency [4]

OC[C@H]1O[C@H](O[C@]2(CCl)O[C@H](CCl)[C@@H](O)[C@@H]2O)[C@H](O)[C@@H](O)[C@H]1Cl
inactive: Potency [1] | Potency [2] | Potency [3] | Potency [4]

NCCS(=O)(=O)O
inactive: Potency [1] | Potency [2] | Potency [3] | Potency [4]

Cc1ccc(C(=O)c2ccc(CC(=O)O)n2C)cc1
inactive: Potency [1] | Potency [2] | Potency [3] | Potency [4]

CC(=O)OC(C)C[N+](C)(C)C (stereo unspecified)
inactive: Potency [1] | Potency [2] | Potency [3] | Potency [4]

CC1(C)O[C@H]2CC(=O)OC[C@]23[C@H]2CC[C@@]4(C)[C@H](c5ccoc5)OC(=O)[C@H]5O[C@]54[C@]2(C)C(=O)C[C@@H]13
inactive: Potency [1] | Potency [2] | Potency [3] | Potency [4]

CO[C@@]1(NC(=O)CSCC#N)C(=O)N2C(C(=O)O)=C(CSc3nnnn3C)CS[C@@H]21
inactive: Potency [1] | Potency [2] | Potency [3] | Potency [4]

CCC(C(=O)NC(=O)NC(C)=O)c1ccccc1 (stereo unspecified)
inactive: Potency [1] | Potency [2] | Potency [3] | Potency [4]

CCCCCCCCCCCCCCCC(=O)OC(C)C
inactive: Potency [1] | Potency [2] | Potency [3] | Potency [4]

Cc1ccccc1C(=O)N1CC/C(=N\OS(=O)(=O)O)c2ccc(Cl)cc21
inactive: Potency [1] | Potency [2] | Potency [3] | Potency [4]

CCCc1nn(C)c2c(=O)[nH]c(-c3cc(S(=O)(=O)N4CCN(C)CC4)ccc3OCC)nc12
inactive: Potency [1] | Potency [2] | Potency [3] | Potency [4]

CCCC(=O)OCOC(=O)C1=C(C)NC(C)=C(C(=O)OC)C1c1cccc(Cl)c1Cl (stereo unspecified)
inactive: Potency [1] | Potency [2] | Potency [3] | Potency [4]

NC(N)=NCCN1CCCCCCC1
inactive: outcome [1] inactive [at 0.573 µM] | outcome [2] inactive [at 0.573 µM] | outcome [3] inactive [at 0.573 µM] | activity change, negative = cytotoxicity [4] 3.58% [at 0.573 µM]

C[C@@H]1C[C@H]2[C@@H]3C[C@H](F)C4=CC(=O)C=C[C@]4(C)[C@@]3(F)[C@@H](O)C[C@]2(C)[C@@]1(O)C(=O)CO
inactive: Potency [1] | Potency [2] | Potency [3] | Potency [4]

COCCCN1CCC(NC(=O)c2cc(Cl)c(N)c3c2OCC3)CC1
inactive: Potency [1] | Potency [2] | Potency [3] | Potency [4]

CC(=O)N(CC(O)CO)c1c(I)c(C(=O)NCCO)c(I)c(C(=O)NCC(O)CO)c1I (stereo unspecified)
inactive: Potency [1] | Potency [2] | Potency [3] | Potency [4]

COc1cc(C(=O)NC2CCCNC2)cc(OC)c1OC (stereo unspecified)
inactive: Potency [1] | Potency [2] | Potency [3] | Potency [4]

Cc1cc(C)c(NC(=O)CN(CC(=O)O)CC(=O)O)c(C)c1Br
inactive: Potency [1] | Potency [2] | Potency [3] | Potency [4]

NS(=O)(=O)c1cc(C2(O)NC(=O)c3ccccc32)ccc1Cl (stereo unspecified)
inactive: Potency [1] | Potency [2] | Potency [3] | Potency [4]

CC(CCc1ccccc1)NCC(O)c1ccc(O)c(C(N)=O)c1 (stereo unspecified)
inactive: Potency [1] | Potency [2] | Potency [3] | Potency [4]

O=C(O)c1cc(N=Nc2ccc(O)c(C(=O)O)c2)ccc1O
inactive: Potency [1] | Potency [2] | Potency [3] | Potency [4]

O=P(O)(O)C(O)(Cn1ccnc1)P(=O)(O)O
inactive: Potency [1] | Potency [2] | Potency [3] | Potency [4]

Nc1ncnc2c1ncn2[C@@H]1O[C@H](CO)[C@@H](O)[C@H]1O
inactive: Potency [1] | Potency [2] | Potency [3] | Potency [4]

CNC(=O)c1c(I)c(NC(C)=O)c(I)c(C(=O)O)c1I
inactive: Potency [1] | Potency [2] | Potency [3] | Potency [4]

COc1c2occc2cc2ccc(=O)oc12
inactive: Potency [1] | Potency [2] | Potency [3] | Potency [4]

Cc1cc(C)nc(NS(=O)(=O)c2ccc(N)cc2)n1
inactive: Potency [1] | Potency [2] | Potency [3] | Potency [4]

Nc1ccc(C(=O)O)cc1
inactive: Potency [1] | Potency [2] | Potency [3] | Potency [4]

C[C@]12C=CC(=O)C=C1CC[C@@H]1[C@@H]2C(=O)C[C@@]2(C)[C@H]1CC[C@]2(O)C(=O)CO
inactive: Potency [1] | Potency [2] | Potency [3] | Potency [4]

CN1CCN(CC(=O)N2c3ccccc3C(=O)Nc3cccnc32)CC1
inactive: activity change, negative = inhibition [1] -4.78% [at 5.34 µM] | activity change, negative = cytotoxicity [2] 1.37% [at 5.34 µM] | outcome [3] inactive [at 5.34 µM] | outcome [4] inactive [at 5.34 µM]

CNC[C@H](O)[C@@H](O)[C@H](O)[C@H](O)CO
inactive: Potency [1] | Potency [2] | Potency [3] | Potency [4]

O=C1[C@@H]2[C@H]3CC[C@H](C3)[C@@H]2C(=O)N1CCCCN1CCN(c2ncccn2)CC1
inactive: Potency [1] | Potency [2] | Potency [3] | Potency [4]

CC(C)Cn1cnc2c(N)nc3ccccc3c21
inactive: Potency [1] | Potency [2] | Potency [3] | Potency [4]

O=S(=O)(O)CCS
inactive: Potency [1] | Potency [2] | Potency [3] | Potency [4]

CC(=O)N=c1sc(S(N)(=O)=O)nn1C
inactive: Potency [1] | Potency [2] | Potency [3] | Potency [4]

COc1cc(NS(=O)(=O)c2ccc(N)cc2)nc(C)n1
inactive: Potency [1] | Potency [2] | Potency [3] | Potency [4]

O=S(=O)(O)c1ccc(O)cc1
inactive: Potency [1] | Potency [2] | Potency [3] | Potency [4]

COCCCOc1ccnc(CS(=O)c2nc3ccccc3[nH]2)c1C (stereo unspecified)
inactive: Potency [1] | Potency [2] | Potency [3] | Potency [4]

O=c1[nH]cnc2[nH]ncc12
inactive: Potency [1] | Potency [2] | Potency [3] | Potency [4]

CO[C@@]1(NC(=O)C2SC(=C(C(N)=O)C(=O)O)S2)C(=O)N2C(C(=O)O)=C(CSc3nnnn3C)CS[C@@H]21 (stereo partly specified)
inactive: Potency [1] | Potency [2] | Potency [3] | Potency [4]

O=C(O)C(S)C(S)C(=O)O (stereo unspecified)
inactive: Potency [1] | Potency [2] | Potency [3] | Potency [4]

Cc1cccc(C)c1NC(=O)CC12CCCN1CCC2
inactive: Potency [1] | Potency [2] | Potency [3] | Potency [4]

CN[C@@H]1[C@H](O)[C@H](NC)[C@H]2O[C@@]3(O)C(=O)C[C@@H](C)O[C@H]3O[C@@H]2[C@H]1O
inactive: Potency [1] | Potency [2] | Potency [3] | Potency [4]

Nc1ccc(S(=O)(=O)Nc2ccnn2-c2ccccc2)cc1
inactive: Potency [1] | Potency [2] | Potency [3] | Potency [4]

O=C1c2ccccc2C(=O)c2c1ccc(O)c2O
inactive: Potency [1] | Potency [2] | Potency [3] | Potency [4]

CCCCCCCN(CC)CCCC(O)c1ccc(NS(C)(=O)=O)cc1 (stereo unspecified)
inactive: Potency [1] | Potency [2] | Potency [3] | Potency [4]

NS(=O)(=O)c1cc2c(cc1Cl)NC(CC1CCCC1)NS2(=O)=O (stereo unspecified)
inactive: Potency [1] | Potency [2] | Potency [3] | Potency [4]
